Screening results (PubChem)
TDP-43 rescue: rescues yeast from TDP-43 toxicity; Potency, µM (top dose mostly 46.1 µM), usual class: activators; 45,000 compounds, 0.45% hits; yeast TDP-43 toxicity rescue, BacTiter-Glo growth, 24 h; active = well fitted activation curve with a large enough effect; note: 0% is about no effect; nearly all actives have a fitted effect of over 55% in size
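TDP-43-expressing yeast, pregrown in raffinose, seeded at OD600 0.02 in galactose medium with compound for 24 hr at 30 deg C. Growth read by BacTiter-Glo luminescence, so rescue of toxicity appears as activation.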
* = called active by the depositor; i = inactive. This is one part of a sample in which hits are shown more often than they occur. Potency is the fitted concentration of half-maximal effect.

SMILES	TDP-43 rescue
COc1cccc(NC(=O)c2cccc(C)c2[N+](=O)[O-])c1	i
Cc1ccccc1-c1cc2nc(NCCOc3ccccc3)n(C)c(=O)c2s1	i
CC(NCC(=O)Nc1ccccc1C(=O)NC1CC1)c1cccs1 (stereo not given)	i
Cc1cc2c(c(SCC(=O)NCc3ccccc3Cl)n1)C(=O)OC2	i
CCOc1ccccc1NC(=O)CSC1=NN2CCCC(=O)N=C2S1	i
Cc1ccc(-c2csc3nc[nH]c(=S)c23)cc1	14µM*
O=c1cc(CSc2nnnn2-c2ccc(O)cc2)nc2sccn12	i
COc1ccc(CNCCC(c2ccc(C)cc2)c2ccco2)cc1 (stereo not given)	i
Cc1ccc(-c2csc(C(C)(O)c3cccc(F)c3)n2)cc1C (stereo not given)	i
COc1cc(/C=C/C(=O)OC(C)C(=O)Nc2ccc(Cl)cn2)ccc1OC(F)F (stereo not given)	i
O=C(Nc1cccc(OC(F)(F)F)c1)C1Cc2c(-c3ccco3)ccnc2O1 (stereo not given)	i
CC(=O)N1c2ccc3ccccc3c2C(C)CC12CCCCC2 (stereo not given)	14µM*
COc1ccc(Cl)cc1NC(=S)NN1CCOCC1	i
COc1ccc(NC(=O)c2cc(-c3ccccc3)oc2C)cc1	i
CC1CCN(C(=O)CSc2nnc(-c3cccnc3)o2)CC1	i
N/C(=N\OC(=O)Cc1ccc([N+](=O)[O-])cc1)c1ccc([N+](=O)[O-])cc1	i
CCCCc1nc2cc(C(=O)N3CCNC(=O)C3CC(=O)OC)ccc2o1 (stereo not given)	i
COc1cc(/C=N/NC(=O)CN2CCOCC2)ccc1OCc1ccccc1	i
CCC(=O)Nc1ccc(Cl)c(NC(=S)NC(C)=O)c1	i
COC(C(=O)Nc1ccc(S(=O)(=O)Nc2cccc3ccccc23)cc1)c1ccccc1 (stereo not given)	i
COc1ccc(OC)c(NC(=O)CSC2=NN3CCCC(=O)N=C3S2)c1	i
O=C(NCC1CCCO1)C(c1cccs1)N(C(=O)c1ccc(CN2CCOCC2)o1)c1ccc(Cl)cc1 (stereo not given)	i
COc1cccc(CN(C)C(c2ccccc2)c2ccccc2)c1OC	i
CCCN(CC1CC1)C(=S)Nc1ccccc1F	i
CC(C)Oc1ccc(Br)cc1C(=O)N/N=C/c1c[nH]c2ccccc12	i
SMILES	TDP-43 rescue
CNc1cncc(-c2ccccc2NC(C)=O)n1	i
COc1cccc(C(C)(O)c2nc(-c3cncnc3)cs2)c1 (stereo not given)	i
COc1ccc(NC(=O)C/C(C)=N/NC(=O)COc2ccc(OC)cc2)cc1	i
O=S(=O)(NCc1ccco1)c1ccc2ccccc2c1	11µM*
CNc1oc(-c2ccc(F)cc2)nc1S(=O)(=O)c1ccccc1	i
COc1cccc2cc(C(=O)OCC(=O)NC3CCCC(C)C3C)c(=O)oc12 (stereo not given)	i
COc1ccc(N2CCOCC2)c(NC(=O)c2ccc(Br)o2)c1	16µM*
O=C(COC(=O)CCc1ccccc1)NCc1ccc2c(c1)OCO2	i
COc1ccc(CN(C)C(=O)C23CC4CC(CC(C4)C2)C3)c(OC)c1	i
Cc1ccc(NC(=S)c2nc3ccccc3[nH]2)c(C)c1	10µM*
O=S(=O)(c1cc(C(F)(F)F)ccc1Cl)N1CCN(c2ncnc3ccccc23)CC1	i
O=[N+]([O-])c1ccccc1S(=O)(=O)NCc1ccco1	i
CCn1c(-c2ccccc2)c(C(=O)CC#N)c2ccccc21	i
COc1ccccc1N1CCN(c2c3c(nc4nncn24)CCC3)CC1	i
CC(C)(C)c1ccc(C(=O)N2CCC2(C)C(=O)NCCC#N)cc1 (stereo not given)	i
Cc1nc(N2CCCCC2)c2c(C)c(C(=O)Nc3ccccc3C(F)(F)F)sc2n1	18µM*
COc1cc(C(=O)NCc2ccc(-c3nc4ccccc4s3)cc2)cc(OC)c1OC	i
COc1ccccc1NC(=S)N(Cc1ccc(C(=O)O)cc1)Cc1ccc(OC)c(OC)c1	i
Cc1ccc(N=c2c([N+](=O)[O-])nn(-c3ccc4c(c3)OCCO4)n2O)cc1F	i
COc1ccc(C(O)c2ncc(-c3ccccc3Cl)[nH]2)cc1 (stereo not given)	i
Cc1cccc(C2c3[nH]c4ccccc4c3CCN2C(=O)Cc2n[nH]c(C)n2)n1 (stereo not given)	i
COc1ccc(CNC(=O)c2cccc3c(-c4cccc(C(N)=O)c4)coc23)cc1OC	i
Cc1cccc(N2CCN(C(=O)/C=C/c3cccs3)CC2)c1C	14µM*
COc1ccc(Cl)cc1C(=O)OCC(=O)NC1CCCC(C)C1C (stereo not given)	18µM*
COc1ccccc1NC(=O)CC1C(=O)Nc2c1c(=O)n(C)c(=O)n2C (stereo not given)	i
SMILES	TDP-43 rescue
O=C1c2ccccc2C(=O)C12OC2c1ccc(Cl)cc1Cl (stereo not given)	i
COc1ccc(NC(=O)c2ccc(NC(=O)C3COc4ccccc4O3)cc2)c(OC)c1 (stereo not given)	i
O=C(O)CCC(=O)Nc1cccc(-c2csc(-c3ccccc3)n2)c1	i
CC(O)(c1ccc(F)c(F)c1)c1nc(-c2ccc(Cl)cc2)cs1 (stereo not given)	i
C[n+]1c2n(c3ccccc31)N=C(c1cc(C(C)(C)C)c(O)c(C(C)(C)C)c1)CS2	i
O=C(Nc1cccc(Cl)c1)c1ccc2c(c1)OCCO2	i
CC(=O)c1cccc(-c2ccnc3c2CC(C(=O)Nc2cccc(OC(F)(F)F)c2)O3)c1 (stereo not given)	22µM*
CN(CC1COc2ccccc2O1)C(=S)Nc1ccccc1F (stereo not given)	11µM*
Cc1ccc(CN2CCN(/N=C/C=C/c3ccccc3[N+](=O)[O-])CC2)cc1	i
COCCN=c1scc(-c2cc(OC)ccc2OC)n1/N=C/c1c[nH]c2ccccc12	20µM*
CCOC(=O)COc1ccccc1/C=N/O	i
CNc1cncc(-c2ccccc2CO)n1	i
O=C(CSc1nc2ccccc2c(=O)n1CC1CCCO1)NCc1ccccc1 (stereo not given)	i
COc1ccc(-c2csc(NCc3ccco3)n2)cc1C	18µM*
CCOP(=O)(OCC)/C(=N/OC(=O)c1cccc([N+](=O)[O-])c1)C(N)=O	i
COC(=O)Oc1ccc(/C=C/C(=O)OC(C)C)cc1OC(=O)OC	14µM*
COc1ccccc1CNC(=O)Cc1ccc(OC)c(OC)c1	i
CCN(c1ccc(OCC(=O)OCC(=O)c2c(N)n(C)c(=O)n(C)c2=O)cc1)S(=O)(=O)c1ccccc1	i
CC(C)c1ccc(NC(=O)CNC(=O)Cn2ccc3ccccc3c2=O)cc1	i
N#Cc1ccc(C(=O)NN2C(=O)NC3(CCCCC3)C2=O)cc1	i
COc1ccccc1C(=O)Nc1cccc(NC(=O)c2ccccc2C)c1	14µM*
CCC(C)[C@H](NC(=O)OC(C)(C)C)c1nnc(SCc2c(C)[nH]c(=O)[nH]c2=O)o1 (stereo not given in full)	i
CSc1nsc(SC)c1C(=O)N1CCN(S(=O)(=O)c2ccc(C)cc2)C1C (stereo not given)	i
CC(=O)Nc1ccc(SCC(=O)N2CCN(S(=O)(=O)c3ccccc3)CC2)cc1	i
CC(C)NC(=O)NC(=O)COC(=O)/C=C/c1ccc2c(c1)OCO2	i
SMILES	TDP-43 rescue
CC(C)Oc1ccc(/C=N/NC(N)=S)cc1	13µM*
CC1(Cc2c(Cl)cccc2Cl)C(=O)Nc2cc(-c3ccccc3Cl)ccc21 (stereo not given)	i
O=C(Nc1nc2ccc3ccccc3c2s1)c1ccc(N2CCCCC2)c([N+](=O)[O-])c1	i
CN(C(=O)c1cccc(COc2ccc(Cl)cc2Cl)c1)c1ccccc1	i
COc1cc(/C=C/C(=O)N(Cc2ccccc2)c2ccccn2)cc(OC)c1OC	i
O=C(Nc1ccc(N2CCOCC2)cc1)c1ccc(Br)o1	i
O=C(O)c1ccc(NC(=S)NC(=O)c2ccc(-c3ccccc3)cc2)cc1	13µM*
CCOC(=O)NC(=S)Nc1cccc(NC(=S)NC(=O)OCC)c1	i
O=C(c1cccc([N+](=O)[O-])c1)c1ccc2c(c1)OCCOCCOCCO2	i
COc1ccc(C2c3ccc(O)cc3Oc3ncn4nc(-c5cccnc5)nc4c32)cc1OC (stereo not given)	i
